Reference: paper PMC7819943, “Rice protein-binding microarrays: a tool to detect cis-acting elements near promoter regions in rice”
In all, about 68,000 sequences were measured (“fluorescence intensity (a.u.)”: median about 9,100, highest 2% from about 16,000 on). The sample as a whole holds a higher share of the highest values than the screen did.

biological target: OsWRKY34 (Oryza sativa, UniProt Q0JBA9 1-250); test: protein-binding microarray (RPBM); PBS, 2% BSA, 51.3 ng/ul salmon testes DNA, 50 uM zinc acetate, 200 nM TF, 25 C, 1 h; high values mean tight binding; settings: protein: recombinant; tags: N-terminal polyhistidine and DsRed monomer fusion (pET32a); label: CyDye5-dUTP incorporated in the synthesized complementary strand; 3' TTTTT single-stranded linker to array surface; dsDNA, one strand shown
Summary of the method: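 Binding signal here means per-feature fluorescence intensity in arbitrary units. The values were read on an Axon 4000B scanner after a custom Agilent array, double-stranded by primer extension with Cy5-dUTP, was incubated with 200 nM protein at 25 °C for 1 h in PBS with 2% BSA, salmon testes DNA and 50 µM zinc acetate, then washed. The proteins were transcription factors with an N-terminal polyhistidine tag and DsRed, expressed in E. coli BL21-CodonPlus and purified on Ni–NTA.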

OsWRKY34, sequence (Q0JBA9 entry or part of it): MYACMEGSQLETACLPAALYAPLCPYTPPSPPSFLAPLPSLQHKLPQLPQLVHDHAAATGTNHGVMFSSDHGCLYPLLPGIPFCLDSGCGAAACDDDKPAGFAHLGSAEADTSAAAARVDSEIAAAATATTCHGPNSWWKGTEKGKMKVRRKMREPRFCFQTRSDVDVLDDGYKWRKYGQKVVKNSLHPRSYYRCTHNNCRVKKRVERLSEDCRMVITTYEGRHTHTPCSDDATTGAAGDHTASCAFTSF

Row | Sequence | binding signal
1 | CGGTGTCGGATTTTTGGTTGGTTGACGGGGTTTGTGAGGTCGGAGTCACCTAGTGCAG | 17500 fluorescence intensity (a.u.)
2 | GTTTGACATGCAGACTTGATTCTATCACCTATAGCATCTGCGGAGTCACCTAGTGCAG | 28100 fluorescence intensity (a.u.)
3 | ACTATTACTTCTATTTTCTAGTATTTTTTTTTGTTTCTCTCGGAGTCACCTAGTGCAG | 13500 fluorescence intensity (a.u.)
4 | TACTGGTTCTACTTGATCTTATTTATCTTTTTATTCTATTCGGAGTCACCTAGTGCAG | 10100 fluorescence intensity (a.u.)
5 | GGCTGGGCTTTTTGGGCTTTCTTTGATCTATATTTTGAGACGGAGTCACCTAGTGCAG | 18200 fluorescence intensity (a.u.)
6 | GGTTGGGGCGTGGGCGGCTGGGCGCGTGGGTTGCCCGCGACGGAGTCACCTAGTGCAG | 15600 fluorescence intensity (a.u.)
7 | GTTAACTTGCTTATATGGTACTAGAAGAAAAACTTAATGGCGGAGTCACCTAGTGCAG | 64900 fluorescence intensity (a.u.)
8 | GTTTTGAAAGGTATTGTTGGGTAGTAATAGGCTTCATCTTCGGAGTCACCTAGTGCAG | 10200 fluorescence intensity (a.u.)
9 | CGGTTCTTGTCGTAGAAAGCTCCGTGTTATCGTTTATATTCGGAGTCACCTAGTGCAG | 8090 fluorescence intensity (a.u.)
10 | TTCATCTCACGTACTGTTCTTTTGCCTCTCGCTAGCTCGTCGGAGTCACCTAGTGCAG | 9220 fluorescence intensity (a.u.)
11 | ACCTTTTATGGTGGGGTAGGAGTAGGTGACGGTGGAGATTCGGAGTCACCTAGTGCAG | 19000 fluorescence intensity (a.u.)
12 | GGCTGGTTTGGTTTGTGGCTAAAATTGGCCTTACCAATTTCGGAGTCACCTAGTGCAG | 10500 fluorescence intensity (a.u.)
13 | TATAACACCAATGACTCTATCTTCATCCGCATGCGTGCCGCGGAGTCACCTAGTGCAG | 9390 fluorescence intensity (a.u.)
14 | TTTTTATATGTTTGGTTCTTATGAGTTCCTAAGTGTGAAACGGAGTCACCTAGTGCAG | 8230 fluorescence intensity (a.u.)
15 | CGGGAGAGGGAGGTGATGATGGGGCGGCGGAGGATTGGAGCGGAGTCACCTAGTGCAG | 8130 fluorescence intensity (a.u.)
16 | ACACGCCCGCCCGCCGCCTCCACCGTCTCCGCTCGCCGCGCGGAGTCACCTAGTGCAG | 10500 fluorescence intensity (a.u.)
17 | TTTTTACAACCCTGCGATTCAGATAGACCTTACCATTTTTCGGAGTCACCTAGTGCAG | 8940 fluorescence intensity (a.u.)
18 | CGTACGCGCCCACGCCCACTCCCACGCCTTCGCGCGCGCGCGGAGTCACCTAGTGCAG | 9220 fluorescence intensity (a.u.)
19 | TCAACCATAATCACTAGTGTCACAAACACCTTGAAATTCACGGAGTCACCTAGTGCAG | 8120 fluorescence intensity (a.u.)
20 | TCTAGGTTCTGTTCTATTCGGTTCTAGGTTATCATATTTTCGGAGTCACCTAGTGCAG | 12100 fluorescence intensity (a.u.)
21 | TCTCCTAAAGATTCATGTTACGTATCTCTTACTTCAACAGCGGAGTCACCTAGTGCAG | 8710 fluorescence intensity (a.u.)

Row | Sequence | binding signal
22 | GGGTGTGTAAGGGTAGGTGGAGGGGTGGGTGATGCGAGATCGGAGTCACCTAGTGCAG | 20400 fluorescence intensity (a.u.)
23 | TTTTCCAAACTTCCAACTTTCTATCACATCAAACCTTTCACGGAGTCACCTAGTGCAG | 8100 fluorescence intensity (a.u.)
24 | ACTTTTTAACCAACGTTTGACCATTCGTCTTATTCAAATTCGGAGTCACCTAGTGCAG | 10600 fluorescence intensity (a.u.)
25 | CGTTCGCATCCACCACCAGTGCTCCGCCTGCCAGATCCATCGGAGTCACCTAGTGCAG | 9140 fluorescence intensity (a.u.)
26 | TCTCAATTGCACCTCATTTAATCCTCATTTTTCATCTTTTCGGAGTCACCTAGTGCAG | 11800 fluorescence intensity (a.u.)
27 | ATTTAATTTCACCTACTACTACTACTATTCTTCTTATTAACGGAGTCACCTAGTGCAG | 9430 fluorescence intensity (a.u.)
28 | TCTGCGCTCCCGCATGCCGGCCGCTGAATCATCGTCAATCCGGAGTCACCTAGTGCAG | 9000 fluorescence intensity (a.u.)
29 | ATCTCCGGCGTTTTTCAACCGTATGGCAATGATCATCCTTCGGAGTCACCTAGTGCAG | 11100 fluorescence intensity (a.u.)
30 | CGTGGGGTTTTCTTGTTTCGGAGGTAGGGAGAGGTTTCGTCGGAGTCACCTAGTGCAG | 11900 fluorescence intensity (a.u.)
31 | GGGAGTCAAAGTAGACTTATTCTTCCCCAATCCATCTCAGCGGAGTCACCTAGTGCAG | 8330 fluorescence intensity (a.u.)
32 | CCTCACCCTATGCTCCTGTGTTTTGTAGTCTTTCGTAACACGGAGTCACCTAGTGCAG | 8220 fluorescence intensity (a.u.)
33 | ATCACCAGTTGCCATTCTGTCACCTCAACTTAGAACATACCGGAGTCACCTAGTGCAG | 8290 fluorescence intensity (a.u.)
34 | TTCCTCTACATTCTACGTCCGGTTGGATTTTGCATGCGATCGGAGTCACCTAGTGCAG | 8640 fluorescence intensity (a.u.)
35 | CCTGACGTGCTTCACCTCACCTGCTCATTTTTTATTTCCCCGGAGTCACCTAGTGCAG | 17300 fluorescence intensity (a.u.)
36 | CGATCTTGCCCTGGTTGGTTGGTGGTGGTGGTGGGTTTTGCGGAGTCACCTAGTGCAG | 37100 fluorescence intensity (a.u.)
37 | CTGGCCGCCATCTCCGCCAATCTCGCTGAATCGGACGCCACGGAGTCACCTAGTGCAG | 8460 fluorescence intensity (a.u.)
38 | TTCGTATTTGTTTCCGTATCCGGATTATTCATATTCGTTTCGGAGTCACCTAGTGCAG | 8050 fluorescence intensity (a.u.)
39 | TATTTCTATATGGACTTTGTTTTTTCTTTTTCTTCTTTTTCGGAGTCACCTAGTGCAG | 13100 fluorescence intensity (a.u.)
40 | TCGCGTAGGGGAGGGGTGAAATATATTTTTTATGCCGGGCCGGAGTCACCTAGTGCAG | 18000 fluorescence intensity (a.u.)
41 | GGTGGGAGCACGATGCGGGACGTGGGGTGGGATCGGAAGCCGGAGTCACCTAGTGCAG | 8590 fluorescence intensity (a.u.)
42 | GCGTTGAGGGCAGGCGGCGGCGCTTGGTGGCGGTGGGGCACGGAGTCACCTAGTGCAG | 8370 fluorescence intensity (a.u.)
